{"source": "PubChem BioAssay (Tox21)", "key": {"[1]": {"experiment": "qHTS assay to identify small molecule agonists of the constitutive androstane receptor (CAR) signaling pathway - cell viability counter screen (AID 1224836); note: series mostly up to about 92 µM; nearly all actives have a fitted effect of over 45% in size", "procedure,_shortened": "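Cell viability multiplexed with the CAR agonist screen: CellTiter-Fluor fluorescence after 23 hr at 37 C. HepG2-CYP2B6-hCAR cells got compounds at 15 concentrations with PK11195 at 0.75 uM final.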"}, "[2]": {"biological_target": "Luciferin 4-monooxygenase (Photinus pyralis) (UniProt P08659)", "sequence (P08659 whole entry, looked up)": "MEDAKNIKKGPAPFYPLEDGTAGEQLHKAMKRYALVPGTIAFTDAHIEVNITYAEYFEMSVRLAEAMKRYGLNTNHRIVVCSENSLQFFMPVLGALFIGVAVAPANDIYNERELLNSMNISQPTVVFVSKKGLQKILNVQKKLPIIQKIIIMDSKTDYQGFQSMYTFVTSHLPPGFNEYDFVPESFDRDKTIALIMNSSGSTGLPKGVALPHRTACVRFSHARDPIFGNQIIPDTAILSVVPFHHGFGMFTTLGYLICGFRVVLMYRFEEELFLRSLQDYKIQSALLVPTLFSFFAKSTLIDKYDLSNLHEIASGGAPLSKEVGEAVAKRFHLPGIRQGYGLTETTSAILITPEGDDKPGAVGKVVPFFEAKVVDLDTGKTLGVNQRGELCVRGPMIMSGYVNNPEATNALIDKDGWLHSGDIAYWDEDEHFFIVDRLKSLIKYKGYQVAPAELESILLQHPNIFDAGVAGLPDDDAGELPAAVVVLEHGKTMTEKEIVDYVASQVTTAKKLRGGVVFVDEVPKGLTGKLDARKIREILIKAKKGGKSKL", "experiment": "qHTS assay to identify small molecule inhibitors of firefly luciferase (AID 1224835); note: nearly all actives have a fitted effect of over 25% in size; note: potency is the fitted concentration of half-maximal effect", "procedure,_shortened": "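Quantitative HTS format; KM concentrations of both substrates. Purified P. pyralis FLuc activity quantified from luminescence images.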"}, "[3]": {"experiment": "qHTS assay to identify small molecule antagonists of the estrogen related receptor (ERR) signaling pathway from Tox21 library - cell viability counter screen (AID 1224834); note: nearly all actives have a fitted effect of over 30% in size", "procedure,_shortened": "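CellTiter-Fluor fluorescence measured; ERR cells; 17.5 h compound incubation at 37 C; 30 min reagent step.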"}}, "note": "Inconclusive results are not listed. Entries that show only a call come without a potency. The source made the active and inactive calls. Calls come from the whole dose curve; as a rule, active = well fitted curve in the direction sought with a large enough effect in the repeat runs; inconclusive = weak or mixed curves; inactive = no such curve, though single readings can be large; an effect the other way counts as inactive or inconclusive."}
{"molecule": "COc1cc([C@@H]2c3cc4c(cc3[C@@H](O[C@@H]3O[C@@H]5CO[C@@H](C)O[C@H]5[C@H](O)[C@H]3O)[C@H]3COC(=O)[C@H]23)OCO4)cc(OC)c1O", "values": [{"measurement": "Potency", "setting": "[1]", "value": "inactive"}]}
{"molecule": "Nc1ccc(Oc2cccc(Oc3ccc(N)cc3)c2)cc1", "values": [{"measurement": "Potency", "setting": "[2]", "value": "35.6 µM (active)"}, {"measurement": "Potency", "setting": "[1]", "value": "inactive"}]}
{"molecule": "O=C(Nc1ccc([N+](=O)[O-])cc1)Nc1ccc([N+](=O)[O-])cc1", "note": "(tested in a mixture with another compound)", "values": [{"measurement": "Potency", "setting": "[1]", "value": "inactive"}]}
{"molecule": "Clc1nc(C(Cl)(Cl)Cl)c(Cl)c(Cl)c1Cl", "values": [{"measurement": "Potency", "setting": "[2]", "value": "inactive"}]}
{"molecule": "O=S(=O)(c1ccc(OCc2ccccc2)cc1)c1ccccc1O", "values": [{"measurement": "Potency", "setting": "[2]", "value": "inactive"}]}
{"molecule": "Cc1ccc(N=Nc2c(O)ccc3ccccc23)c(C)c1", "values": [{"measurement": "Potency", "setting": "[2]", "value": "13.8 µM (active)"}, {"measurement": "Potency", "setting": "[1]", "value": "inactive"}]}
{"molecule": "CC/C=C\\C/C=C\\C/C=C\\CCCCCCCC(=O)OC", "values": [{"measurement": "Potency", "setting": "[2]", "value": "inactive"}, {"measurement": "Potency", "setting": "[1]", "value": "inactive"}]}
{"molecule": "CCc1cccc(C)c1N(C(=O)C(=O)O)C(C)COC", "note": "(stereo unspecified)", "values": [{"measurement": "Potency", "setting": "[3]", "value": "inactive"}, {"measurement": "Potency", "setting": "[1]", "value": "inactive"}]}
{"molecule": "O=c1[nH]cccc1O", "values": [{"measurement": "Potency", "setting": "[2]", "value": "inactive"}, {"measurement": "Potency", "setting": "[1]", "value": "inactive"}]}
{"molecule": "c1ccc2c(c1)-c1ccc3ccc4cccc5cc-2c1c3c45", "values": [{"measurement": "Potency", "setting": "[2]", "value": "11 µM (active)"}]}
{"molecule": "CC(=O)N(C)C", "values": [{"measurement": "Potency", "setting": "[2]", "value": "inactive"}]}
